Source: PubChem (several laboratories)
UGM FP inh = M. tuberculosis UGM enzyme inhibitors, primary screen, biochemical, fluorescence polarization, single point. purified UGM, fluorescence polarization probe displacement. inhibition, % at 10 µM. AID 504406, 2011. UDP-galactopyranose mutase (Mycobacterium tuberculosis (strain ATCC 25618 / H37Rv)), …. 320,000 compounds, 0.06% hits; in the data active means inhibition above about 10%, passing the limit was not always enough
RecA splice inh = Mtb RecA intein splicing inhibitors, primary screen, biochemical, fluorescence, HTS | 290,000 compounds, 0.75% hits | cell-free RecA intein splicing | inhibition, % (test concentration not listed) | Protein RecA (Mycobacterium tuberculosis (strain ATCC 25618 / H37Rv)), P9WHJ3; in the data active means inhibition above about 30%;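 further: 0% = vehicle wells and 100% = reference inhibitor control wells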
Target sequence (P9WHJ3 whole entry, looked up, canonical isoform): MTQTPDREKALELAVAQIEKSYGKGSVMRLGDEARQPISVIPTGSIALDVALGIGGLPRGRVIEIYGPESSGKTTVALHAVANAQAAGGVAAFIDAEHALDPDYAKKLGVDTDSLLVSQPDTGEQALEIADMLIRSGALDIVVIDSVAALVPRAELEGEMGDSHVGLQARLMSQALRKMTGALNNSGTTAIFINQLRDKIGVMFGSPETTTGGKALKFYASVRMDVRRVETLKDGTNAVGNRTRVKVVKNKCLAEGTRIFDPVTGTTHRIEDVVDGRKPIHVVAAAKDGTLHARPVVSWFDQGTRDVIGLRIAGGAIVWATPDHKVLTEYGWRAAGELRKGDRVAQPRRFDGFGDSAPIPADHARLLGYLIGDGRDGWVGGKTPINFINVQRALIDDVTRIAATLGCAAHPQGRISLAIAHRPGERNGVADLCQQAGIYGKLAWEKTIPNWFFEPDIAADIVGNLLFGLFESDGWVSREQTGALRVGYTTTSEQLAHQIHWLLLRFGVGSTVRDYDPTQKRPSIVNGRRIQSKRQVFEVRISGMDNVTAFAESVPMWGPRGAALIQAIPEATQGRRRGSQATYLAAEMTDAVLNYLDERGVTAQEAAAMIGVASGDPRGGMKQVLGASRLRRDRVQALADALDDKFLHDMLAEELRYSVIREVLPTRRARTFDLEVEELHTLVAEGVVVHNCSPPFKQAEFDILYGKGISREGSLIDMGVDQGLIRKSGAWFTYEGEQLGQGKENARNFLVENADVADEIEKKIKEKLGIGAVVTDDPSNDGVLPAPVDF
Rv3671c protease = Rv3671c serine protease inhibitors, primary screen, biochemical, fluorescence polarization, M. tuberculosis H37Rv; P9WHR9; inhibition, % at 5.96 µM; 320,000 compounds, 0.048% hits; AID 2606, 2010; in the data active means inhibition above about 38%;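 further: extracellular domain of Rv3671c used as enzyme; 0% = enzyme with DMSO and 100% = no enzyme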
Mtb betalactam = beta-lactam sensitization of Mtb H37Rv, H37Rv. M. tuberculosis H37Rv growth with meropenem, percent inhibition. inhibition, % at 25 µM. 330,000 compounds, 0.27% hits. AID 434955, 2010;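 further: growth measured after seven days incubation then overnight dye step; 0% = bacteria only wells and 100% = bacteria with antibiotic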
GDH-TPI counter-1 = GDH-TPI coupling enzyme inhibitors, primary screen, artefact control for M. tuberculosis FBA inhibitor project, biochemical, absorbance, full deck | GDH-TPI coupled enzyme counterscreen, NADH absorbance | inhibition, % at 4.8 µM | 360,000 compounds, 1.2% hits; in the data active means inhibition above about 30%;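 further: 0% = DMSO wells and 100% = wells lacking the enzyme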
Mtb FBA inh = Mtb FBA enzyme inhibitors, primary screen, biochemical, fluorescence, strain H37Rv | Fructose-bisphosphate aldolase (Mycobacterium tuberculosis (strain ATCC 25618 / H37Rv)), … | purified M. tuberculosis FBA, fluorescence read-out | inhibition, % at 1 µM | 360,000 compounds, 2.3% hits | AID 588726, 2011; in the data active means inhibition above about 27%;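 further: 0% = vehicle and 100% = reference inhibitor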
Mtb FBA inh conf = M. tuberculosis aldolase blockers, biochemical, fluorescence, strain H37Rv, confirmation. shares compounds with Mtb FBA inh. purified M. tuberculosis FBA, fluorescence read-out. inhibition, % at 1 µM. 5,600 compounds, 78% hits. AID 651616, 2012; in the data active means inhibition above about 27%;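 further: 0% = vehicle wells and 100% = reference inhibitor wells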
GDH-TPI counter-2 = GDH-TPI coupling enzyme inhibitors, artefact control for M. tuberculosis FBA inhibitor project, biochemical, fluorescence, high throughput | inhibition, % at 1 µM | AID 652141, 2013 | GDH-TPI coupled enzyme counterscreen | 5,600 compounds, 81% hits | shares compounds with Mtb FBA inh; in the data active means inhibition above about 10%
GDH-TPI DR = GDH-TPI coupling enzyme inhibitors, dose response, artefact control for M. tuberculosis FBA inhibitor project, biochemical, fluorescence, IC50. shares compounds with Mtb FBA inh. IC50, µM. AID 652145, 2013. GDH-TPI coupled enzyme assay, artifact counterscreen. 170 compounds, 79% hits
* = called active by the depositor. Sampled rows, rich in hits. Any-hit rate of the full collection: about 4%. Unless noted, how the calls were made is not given here.

For N=C1C(c2nc3ccccc3c(=O)[nH]2)=C(O)CN1CCO the results were UGM FP inh -1, RecA splice inh -2, Rv3671c protease 0, Mtb betalactam 0, GDH-TPI counter-1 1 and Mtb FBA inh 17.
For Cc1nc2c(cc1N)nc(C)n2Cc1ccccc1 the results were UGM FP inh 3, RecA splice inh 1, Rv3671c protease -2, Mtb betalactam -7, GDH-TPI counter-1 0, Mtb FBA inh 99*, Mtb FBA inh conf 20, GDH-TPI counter-2 3 and GDH-TPI DR 1.2*.
Screening CCCc1cc(=O)oc2cc(C)cc(OCC(=O)NCCCN3CCOCC3)c12 returned UGM FP inh 1, RecA splice inh -2, Rv3671c protease 1, Mtb betalactam 2, GDH-TPI counter-1 7, Mtb FBA inh 73*, Mtb FBA inh conf 25 and GDH-TPI counter-2 30*.
`O=C(N/N=C/c1coc2ccc(Cl)cc2c1=O)c1ccncc1` gave UGM FP inh -1, RecA splice inh 6, Mtb betalactam 100, GDH-TPI counter-1 -6 and Mtb FBA inh 2.
For CCN1C(=O)NC(=O)/C(=C\c2cn(CC(=O)O)c3ccccc23)C1=O the results were UGM FP inh 0, RecA splice inh 3, Rv3671c protease -13 and Mtb betalactam 1.
`CC(=O)Oc1ccccc1C(=O)NC(C)CCc1ccccc1` (centres undefined) gave UGM FP inh 4, RecA splice inh 10, Rv3671c protease 9, Mtb betalactam 2, GDH-TPI counter-1 11 and Mtb FBA inh 2.
For O=C(Cc1ccccc1)N/N=C/c1ccc2c(c1)OCO2 the results were UGM FP inh 1, RecA splice inh -4, Rv3671c protease -5, Mtb betalactam 1, GDH-TPI counter-1 13 and Mtb FBA inh 2.
Screening COc1ccc(-c2nc(C#N)c(NCc3ccc(F)cc3)o2)cc1OC returned UGM FP inh 1, RecA splice inh 3, Rv3671c protease 6, Mtb betalactam 8, GDH-TPI counter-1 10, Mtb FBA inh 103*, Mtb FBA inh conf 74* and GDH-TPI counter-2 55*.
For O=C(N/N=C/c1ccc(F)cc1)c1cc(-c2ccc3c(c2)OCO3)n[nH]1 the results were UGM FP inh 2, RecA splice inh -2, Rv3671c protease -6, Mtb betalactam 0, GDH-TPI counter-1 -2 and Mtb FBA inh -1.
Screening CC(=O)c1cc(C#N)c(N2CCCC2)nc1C returned UGM FP inh 1, RecA splice inh 1, Rv3671c protease 4, Mtb betalactam -2, GDH-TPI counter-1 10 and Mtb FBA inh 1.
COc1ccc(NC(=O)C2Cc3c(-c4ccc(NC(C)=O)cc4)ccnc3O2)cn1 (centres undefined) was read as GDH-TPI counter-1 6 and Mtb FBA inh 7.
Screening N/C(=N\N=C\c1ccco1)SC1CC(=O)N(c2ccccc2)C1=O (centres undefined) returned UGM FP inh 2, RecA splice inh 3, Rv3671c protease 0, Mtb betalactam 2, GDH-TPI counter-1 26 and Mtb FBA inh 2.
Screening O=C(CC(=O)NN=Cc1ccc2c(c1)CCC2)NN=Cc1ccc2c(c1)CCC2 returned GDH-TPI counter-1 7 and Mtb FBA inh 0.
Screening Cc1ccc(-c2cc(-c3ccc(C)cc3)[n+](-c3ccc(C(=O)[O-])cc3)c(-c3ccc(C)cc3)c2)cc1 returned UGM FP inh -2, RecA splice inh 40*, Rv3671c protease -3, Mtb betalactam 100, GDH-TPI counter-1 46*, Mtb FBA inh 38*, Mtb FBA inh conf 14, GDH-TPI counter-2 7 and GDH-TPI DR 3.8*.
`Cc1nc2cc(-c3cccs3)[nH]n2c(=O)c1C` gave UGM FP inh 0, RecA splice inh 0, Rv3671c protease 4, Mtb betalactam 6, GDH-TPI counter-1 2, Mtb FBA inh 46*, Mtb FBA inh conf 11, GDH-TPI counter-2 2 and GDH-TPI DR 5.7*.
O=C(c1ccco1)N1CCN(C(=O)C2CC(=O)N(c3ccccc3)C2)CC1 (centres undefined) was read as UGM FP inh 0, RecA splice inh -3, Rv3671c protease 1, Mtb betalactam 0, GDH-TPI counter-1 -6 and Mtb FBA inh 3.
`Cn1c(CN2CCOCC2)nnc1SCC(=O)Nc1cc(Cl)ccc1Cl` gave UGM FP inh -3, Rv3671c protease 6, Mtb betalactam -4, GDH-TPI counter-1 -6, Mtb FBA inh 27*, Mtb FBA inh conf 1 and GDH-TPI counter-2 -9.
For NC(=NCc1ccccc1)NC(=O)c1nc(Cl)c(N)nc1N the results were UGM FP inh 0, RecA splice inh -1, Rv3671c protease -3, Mtb betalactam 8, GDH-TPI counter-1 15, Mtb FBA inh 37*, Mtb FBA inh conf 32* and GDH-TPI counter-2 37*.
For O=C(c1ccc2nc(-c3ccccc3)c(-c3ccccc3)nc2c1)N1CCCCC1 the results were UGM FP inh 1, RecA splice inh 11, Rv3671c protease 8, Mtb betalactam 30, GDH-TPI counter-1 15, Mtb FBA inh 34*, Mtb FBA inh conf 93* and GDH-TPI counter-2 64*.
For C=CCOc1c(CNc2cccc(C(=O)O)c2)cccc1OC the results were RecA splice inh -2, Rv3671c protease 0, Mtb betalactam -1, GDH-TPI counter-1 -4, Mtb FBA inh 29*, Mtb FBA inh conf 39* and GDH-TPI counter-2 53*.
Screening O=C(Nc1ccccc1)c1ccc(-c2ccccc2)s1 returned UGM FP inh 1, RecA splice inh -1, Rv3671c protease -1, Mtb betalactam -1, GDH-TPI counter-1 -9 and Mtb FBA inh -1.
`O=C(Nc1nc2ccccc2n1CCN1CCOCC1)c1ccc(COc2ccccc2Br)o1` gave UGM FP inh -2, RecA splice inh 7, Rv3671c protease -1, Mtb betalactam 1, GDH-TPI counter-1 14 and Mtb FBA inh 4.
